The nature of experiment [1]: qHTS assay to identify small molecule antagonists of the estrogen receptor alpha (ER-alpha) signaling pathway using the BG1 cell line in the presence of 0.1 nM 17-beta-estradiol - cell viability counter screen (AID 1259241). Note: nearly all actives have a fitted effect of over 40% in size. Note: potency is the fitted concentration of half-maximal effect. The essentials:
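Cytotoxicity counter-screen: live-cell protease activity measured by fluorescence (30 min reagent step) in the same wells. Cells were VM7Luc4E2 with endogenous ER-alpha and ERE-driven luciferase, treated 22 hr at 37C alongside 0.1 nM 17beta-estradiol final.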

Experiment [2] in a line: qHTS assay to identify small molecule antagonists of the androgen receptor (AR) signaling pathway using the MDA cell line in the presence of 0.5 nM R1881 - cell viability counter screen (AID 1259242). Note: nearly all actives have a fitted effect of over 45% in size. Note: potency is the fitted concentration of half-maximal effect. A digest of the protocol: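 MDA-kb2 cells (human breast carcinoma, stably carrying MMTV-luciferase reporter) were exposed to compounds with 0.5 nM R1881 (final) for 16 hr at 37C, 0% CO2; viability then read as live-cell protease fluorescence (CellTiter-Fluor, 30 min) in the same wells.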
On the technique in general: Quantitative high-throughput screening tests each substance at several concentrations.

The target in experiment [3] is Androgen receptor (Homo sapiens) (UniProt P10275). Nature of the experiment: qHTS assay to identify small molecule antagonists of the androgen receptor (AR) signaling pathway using the MDA cell line in the presence of 0.5 nM R1881 (AID 1259243). Note: nearly all actives have a fitted effect of over 50% in size. Note: potency is the fitted concentration of half-maximal effect. A digest of the protocol:
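MDA-kb2 human breast carcinoma cells carrying an MMTV-luciferase reporter (AR- and GR-responsive) were plated, rested 5 hr at 37C, dosed with compounds, then stimulated with 0.5 nM R1881 (final) for 16 hr; luminescence was read after ONE-Glo.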

The nature of experiment [4]: qHTS assay to identify small molecule HDAC inhibitors (AID 1259364). Note: nearly all actives have a fitted effect of over 45% in size. Note: potency is the fitted concentration of half-maximal effect. The essentials:
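Wild-type HCT-116 cells were plated overnight, exposed to compounds for 2 h at 37 °C, then given HDAC-Glo class I/II luminogenic reagent for 30 min at room temperature before luminescence was read.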

Experiment [5] in a line: qHTS assay to identify small molecule HDAC inhibitors - cell viability counter screen (AID 1259365). Note: nearly all actives have a fitted effect of over 50% in size. Note: potency is the fitted concentration of half-maximal effect. The essentials:
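CellTiter-Glo luminescence (30 min, room temperature) reported viability after a 2 h compound exposure at 37 C. Cells: wild-type HCT-116, 1,500 per well, seeded the night before.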

Experiment [6] in a line: qHTS assay to identify small molecule agonists of the sonic hedgehog signaling (Shh) pathway - cell viability counter screen (AID 1259366). Note: nearly all actives have a fitted effect of over 50% in size. Note: potency is the fitted concentration of half-maximal effect. The essentials:
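Cytotoxicity counter screen: CellTiter-Fluor reagent added after 23 h compound exposure, then 1 h at 37C and fluorescence read. Cells were 3T3 Gli1-Luc, seeded 2,000 per well and dosed 4 h post-plating.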

Experiment [7] in a line: qHTS assay to identify small molecule antagonists of the sonic hedgehog signaling (Shh) pathway - cell viability counter screen (AID 1259367). Note: nearly all actives have a fitted effect of over 55% in size. Note: potency is the fitted concentration of half-maximal effect. The essentials:
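NIH/3T3-derived Gli1-Luc reporter cells, 2,000/well, plated 4 hr before compound addition, then stimulated with conditioned medium for 24 hr at 37C. Viability measured in the same wells by CellTiter-Fluor fluorescence, reagent added at 23 hr for 1 hr.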

Experiment [8] in a line: qHTS assay to identify small molecule agonists of the sonic hedgehog signaling (Shh) pathway (AID 1259368; calls by dose curve; note: nearly all actives have a fitted effect of over 15% in size; note: potency is the fitted concentration of half-maximal effect). The essentials: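 NIH/3T3-derived 3T3Gli1-Luc cells carrying a stably integrated Gli1 response element–firefly luciferase reporter were plated, left 4 hr at 37 C, then given compounds in DMSO for 24 hr. Luminescence was read 30 min after adding luciferase reagent.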

Experiment [9] concerns the target Estrogen receptor (Homo sapiens) (UniProt P03372). Nature of the experiment: qHTS assay to identify small molecule antagonists of the estrogen receptor alpha (ER-alpha) signaling pathway using the BG1 cell line in the presence of 0.1 nM 17-beta-estradiol (AID 1259244). Note: nearly all actives have a fitted effect of over 50% in size. Note: potency is the fitted concentration of half-maximal effect. The essentials:
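VM7Luc4E2 cells (endogenous full-length ER-alpha, stable 4xERE-luciferase) were grown 5 days in phenol red-free medium with charcoal-stripped FBS, then exposed 22 h at 37C to compounds plus 0.1 nM (final) 17beta-estradiol; ONE-Glo luminescence read-out.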

A short description of experiment [10]: qHTS assay to identify small molecule phospholipidosis (PLD) inducers (AID 1259344; active = well fitted curve in the direction sought with a large enough effect; an effect the other way counts as inactive or inconclusive). The essentials:
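HepG2 cells, 900/well, treated with compound plus LipidTOX Red for 24 h at 37 C; amiodarone positive and DMSO negative controls. Fixed with paraformaldehyde/Hoechst, then high-content imaging scored LipidTOX pit count and integrated intensity per well and per cell.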

The structures appear in SMILES notation. “And” between values parts separate entries of the source, which are not always exact repeats. Equal values may be shown once. Unmarked numbers belong to inactive results. Inconclusive results are not listed. The source made the active and inactive calls. Unless noted, calls come from the whole dose curve; as a rule, active = well fitted curve in the direction sought with a large enough effect in the repeat runs; inconclusive = weak or mixed curves; inactive = no such curve, though single readings can be large; an effect the other way counts as inactive or inconclusive.

Chain of Androgen receptor (Homo sapiens) (P10275 whole entry, looked up): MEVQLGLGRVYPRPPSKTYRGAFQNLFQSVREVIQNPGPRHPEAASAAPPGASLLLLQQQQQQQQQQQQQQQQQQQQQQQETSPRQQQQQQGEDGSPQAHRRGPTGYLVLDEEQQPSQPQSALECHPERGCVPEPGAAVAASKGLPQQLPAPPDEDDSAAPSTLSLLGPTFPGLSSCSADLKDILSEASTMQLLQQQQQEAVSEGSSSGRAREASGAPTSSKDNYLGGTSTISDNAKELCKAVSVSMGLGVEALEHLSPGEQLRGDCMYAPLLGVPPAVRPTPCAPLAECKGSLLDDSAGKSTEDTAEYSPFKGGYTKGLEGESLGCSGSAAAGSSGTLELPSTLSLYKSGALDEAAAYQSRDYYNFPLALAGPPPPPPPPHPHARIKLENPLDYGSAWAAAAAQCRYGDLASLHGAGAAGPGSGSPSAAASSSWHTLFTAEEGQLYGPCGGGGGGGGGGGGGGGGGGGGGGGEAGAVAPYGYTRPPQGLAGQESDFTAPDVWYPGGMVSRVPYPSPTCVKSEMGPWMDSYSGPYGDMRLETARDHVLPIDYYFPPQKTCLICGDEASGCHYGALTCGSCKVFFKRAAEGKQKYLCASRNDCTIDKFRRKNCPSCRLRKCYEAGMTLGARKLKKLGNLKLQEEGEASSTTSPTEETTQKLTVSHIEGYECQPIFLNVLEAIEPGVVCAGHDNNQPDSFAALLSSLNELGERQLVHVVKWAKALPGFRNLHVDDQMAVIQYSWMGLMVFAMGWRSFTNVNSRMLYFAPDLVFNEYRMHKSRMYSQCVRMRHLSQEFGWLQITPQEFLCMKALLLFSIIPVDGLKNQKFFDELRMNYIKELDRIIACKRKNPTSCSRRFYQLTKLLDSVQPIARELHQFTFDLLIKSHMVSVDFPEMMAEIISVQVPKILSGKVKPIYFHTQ
Chain of Estrogen receptor (Homo sapiens) (P03372 whole entry, looked up): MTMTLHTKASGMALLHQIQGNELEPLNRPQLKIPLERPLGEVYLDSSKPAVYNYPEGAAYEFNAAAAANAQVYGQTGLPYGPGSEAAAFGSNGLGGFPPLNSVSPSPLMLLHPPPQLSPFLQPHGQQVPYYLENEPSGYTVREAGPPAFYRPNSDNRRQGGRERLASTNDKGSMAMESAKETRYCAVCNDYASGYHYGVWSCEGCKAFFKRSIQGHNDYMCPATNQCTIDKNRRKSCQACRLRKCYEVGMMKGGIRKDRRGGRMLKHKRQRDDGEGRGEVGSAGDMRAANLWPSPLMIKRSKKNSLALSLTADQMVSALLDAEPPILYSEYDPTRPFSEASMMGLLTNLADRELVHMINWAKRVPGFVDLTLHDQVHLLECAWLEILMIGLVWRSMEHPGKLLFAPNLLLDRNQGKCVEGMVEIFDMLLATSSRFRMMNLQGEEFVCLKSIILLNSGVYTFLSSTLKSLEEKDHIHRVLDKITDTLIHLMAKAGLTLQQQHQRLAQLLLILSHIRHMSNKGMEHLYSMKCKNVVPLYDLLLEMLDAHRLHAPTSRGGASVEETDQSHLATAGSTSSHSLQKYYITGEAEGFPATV

With `Cc1nn(-c2cc(NS(C)(=O)=O)c(Cl)cc2Cl)c(=O)n1C(F)F`, the Potency result in experiment [1], in experiment [2], in [3], in experiment [4], in experiment [5] and in [6] was “inactive” throughout. Further, the Potency result in experiment [7] and in experiment [8] was “inactive” throughout.
With `O=C1C(Cl)=C(Cl)C(=O)C(Cl)=C1Cl`, the Potency result in [1], in experiment [4], in [5] and in experiment [8] was “inactive” each time. In addition, the Potency in [2] was 48.4 µM (active); in experiment [3], 27.2 µM (active) and 24.3 µM (active); in experiment [6] it was 24.2 µM (active) and 24.3 µM (active); in experiment [7], 60.9 µM (active) and 24.3 µM (active).
Consider `COP(=O)(OC)O/C(=C\Cl)c1cc(Cl)c(Cl)cc1Cl`, for which the Potency entry in experiment [1], in [2], in experiment [4], in [5], in experiment [6] and in [7] was “inactive” each time. Also, the Potency result in [8] is “inactive”. Further, the Potency in experiment [3] was 68.6 µM (active).
Turning to `CC(Cc1ccccc1)N(C)Cc1ccco1` (stereo not given), the Potency entry in [1], in experiment [2], in experiment [3], in experiment [9], in experiment [4] and in experiment [5] was “inactive” throughout. The Potency result in [6], in experiment [7] and in experiment [8] was “inactive” in each case.
As for `Cc1cccc(Cc2cnc[nH]2)c1C`, the Potency entry in experiment [1], in [2], in [9], in experiment [4], in [6] and in [7] was “inactive” in each case. Moreover, the Potency result in experiment [8] is “inactive”. Also, in experiment [10], the call was inactive.
Take `CCNS(=O)(=O)C(F)(F)C(F)(F)C(F)(F)C(F)(F)C(F)(F)C(F)(F)C(F)(F)C(F)(F)F`: the Potency result in experiment [1], in experiment [2], in [3], in experiment [4] and in [8] was “inactive” each time.
For the compound `CCOP(=O)(OCC)Oc1nc(Cl)c(Cl)cc1Cl`, the Potency entry in [1], in experiment [2], in [3], in [5], in experiment [6] and in [7] was “inactive” in each case. Besides, the Potency entry in experiment [8] was “inactive”.
As to `O=[N+]([O-])C(Br)Br`, the Potency result in [1], in experiment [2], in [3], in [4], in [5] and in [6] was “inactive” throughout. Further, the Potency result in experiment [7] and in [8] was “inactive” in each case.
For the compound `CCOC(=O)Cc1ccccc1`, the Potency result in [1], in experiment [2], in [3], in experiment [4], in [5] and in experiment [6] was “inactive” in each case. In addition, the Potency entry in experiment [8] is “inactive”.
Consider `O=c1[nH]c2cc(Cl)ccc2n1C1CCNCC1`, for which the Potency entry in experiment [1], in experiment [2], in [3], in [9], in [4] and in experiment [5] was “inactive” each time. The Potency entry in experiment [7] and in experiment [8] was “inactive” each time.
For the compound `Nc1ccc(Cl)cc1C(=O)c1ccccc1F`, the Potency entry in experiment [1], in [2], in experiment [4], in [5], in experiment [6] and in experiment [8] was “inactive” throughout. Further, the Potency in [3] is 10.6 µM (active).
Turning to `BrCCCBr`, the Potency entry in experiment [1], in [2], in experiment [3], in experiment [4], in experiment [5] and in experiment [6] was “inactive” throughout. The Potency entry in experiment [7] and in [8] was “inactive” in each case.
As for `[Cl][Hg][c]1ccccc1`, the Potency in experiment [1] is 9.69 µM (active); in experiment [2], 8.63 µM (active); in experiment [3], 2.43 µM (active); in experiment [9], 6.11 µM (active); in experiment [4], 30.6 µM (active); in [5], 13.7 µM (active). Further, the Potency in [6] is 545 nM (active); in [7] it was 864 nM (active). The Potency entry in experiment [8] is “inactive”.
On to `C[C@]12CC[C@H]3[C@@H](CCC4=CC(=O)CC[C@@H]43)[C@@H]1CC[C@@H]2OC(=O)CCc1ccco1`, for which the Potency entry in experiment [1], in [2], in experiment [3], in experiment [4], in experiment [5] and in experiment [6] was “inactive” each time. The Potency entry in experiment [7] and in experiment [8] was “inactive” throughout.
Consider `Fc1ccc(C(OCCN2CCN(CCCc3ccccc3)CC2)c2ccc(F)cc2)cc1`, for which the Potency in [1] is 29.8 µM (active); in experiment [2], 23.7 µM (active); in [3] it was 8.41 µM (active); in [9], 23.7 µM (active); in experiment [6] it was 18800 nM (active). The compound was classed as inactive in [10]. Further, the Potency entry in experiment [4], in experiment [5] and in experiment [8] was “inactive” in each case.
As for `O=c1[nH]c(Cl)c(Cl)cc1Cl`, the Potency entry in experiment [1], in experiment [2], in [3], in [5], in [6] and in experiment [7] was “inactive” throughout. Further, the Potency result in experiment [8] was “inactive”.
As for `CCOP(=O)(Sc1ccccc1)Sc1ccccc1`, the Potency result in experiment [1], in [2], in experiment [9], in experiment [4], in experiment [5] and in experiment [6] was “inactive” each time. Further, the Potency result in [7] and in experiment [8] was “inactive” in each case.
As for `c1ccc2nc(N3CCNCC3)ccc2c1`, the Potency entry in experiment [1], in experiment [2], in [9], in [4], in experiment [5] and in experiment [7] was “inactive” in each case. In addition, in experiment [8], the Potency result is “inactive”. In experiment [10], the outcome was inactive.
In the case of `CC(=O)[O][Pb]([c]1ccccc1)([c]1ccccc1)[c]1ccccc1`, the Potency in [1] is 21.7 µM (active); in experiment [2], 6.11 µM (active); in experiment [3], 0.969 µM (active); in experiment [6] it was 486 nM (active); in experiment [7], 770 nM (active). Also, the Potency result in experiment [8] was “inactive”.
Consider `CN(C)C(=S)SSC(=S)N(C)C`, for which the Potency in [1] is 676 nM (active) and 6.86 µM (active) and 266 nM (active); in [2], 214 nM (active) and 217 nM (active); in [3] it was 107 nM (active) and 172 nM (active) and 188 nM (active); in [9], 191 nM (active) and 273 nM (active) and 237 nM (active); in experiment [6] it was 427 nM (active) and 545 nM (active) and 422 nM (active). In addition, the compound was classed as inactive in experiment [10]. Further, the Potency entry in experiment [4] and in experiment [8] was “inactive” in each case.
For `O=C(CCCCl)c1ccc(F)cc1`, the Potency entry in [1], in experiment [2], in [3], in experiment [9], in experiment [4] and in experiment [6] was “inactive” in each case. Besides, the Potency entry in experiment [7] and in experiment [8] was “inactive” each time.
For the compound `CC(C)C(Nc1ccc(C(F)(F)F)cc1Cl)C(=O)OC(C#N)c1cccc(Oc2ccccc2)c1` (stereo not given), the Potency result in experiment [1], in experiment [2], in experiment [9], in experiment [4], in experiment [5] and in [6] was “inactive” each time. In [7], the Potency entry was “inactive”.
As for `S=C=NCCc1ccccc1`, the Potency result in [1], in [2], in experiment [4], in [6] and in [7] was “inactive” each time. Also, the Potency is 48.7 µM (active) in [3] and 61.3 µM (active) in experiment [8].
Take `N#CC(C#N)=NNc1cccc(Cl)c1`: the Potency in experiment [1] is 12.2 µM (active); in [2], 2.43 µM (active); in [3], 1.54 µM (active); in experiment [4], 24.3 µM (active); in experiment [6] it was 27300 nM (active); in experiment [7] it was 27300 nM (active). For the same compound, the Potency result in experiment [5] and in experiment [8] was “inactive” throughout.
Consider `S=C=Nc1ccccc1`, for which the Potency entry in [1], in [2], in [3], in [4], in [6] and in experiment [7] was “inactive” throughout. The Potency entry in experiment [8] was “inactive”.
As for `CC(C)C(Br)C(=O)NC(N)=O` (stereo not given), the Potency result in experiment [1], in experiment [2], in [9], in experiment [4], in experiment [5] and in [6] was “inactive” each time. Also, the Potency entry in experiment [7] and in [8] was “inactive” each time. Further, the result in experiment [10] was inactive.

These data come from PubChem BioAssay (Tox21).
